Screening results from PubChem.
LASV entry inh: inhibitors of Lassa virus binding or cell entry; actives 1.2% (n = 300,000); Potency, µM (top dose mostly 37.9 µM), without a hit: top-dose activity change, negative = inhibition, most hits filed as inhibitors; Lassa virus pseudotype entry inhibition, cell reporter; calls by dose curve; tested in HEK293 cells; also: potency is read from the fitted curve at half-maximal effect; % is scaled to controls: 0 for no effect and ±100 for the full control effect; nearly all actives have a fitted effect of over 50% in size
CHX counter: counter-screen for Shiga toxin inhibitors: cycloheximide protein synthesis inhibition. AID 2314. cell reporter, cycloheximide protein synthesis inhibition counterscreen. max response, %. actives 12% (n = 300,000); in the data active = max response mostly above about 13%, no sharp cut-off; inactive = mostly below about 14%; also: read at 38.3 µM for the half of the compounds with a filed dose; 0% is about no effect
Shiga inhibitor: blocks Shiga toxin action in Vero cells | Vero cells, Shiga toxin protein synthesis inhibition reporter | inhibition, % at 38.7 µM | actives 9.2% (n = 290,000); in the data active = inhibition mostly above about 28%, no sharp cut-off; inactive = mostly below about 43%; also: 0% is about no effect
MARV entry inh: inhibitors of Marburg virus binding or cell entry; actives 1.8% (n = 300,000); Potency, µM (doses to about 37.8 µM), without a hit: top-dose activity change, negative = inhibition, hits mostly inhibitors; Marburg virus pseudotyped entry inhibition, cell reporter; AID 540276; calls by dose curve; tested in HEK293 cells; also: potency is read from the fitted curve at half-maximal effect; % is scaled to controls: 0 for no effect and ±100 for the full control effect
HCV inhibitor: blocks hepatitis C virus | Huh7.5.1 HCVcc-Cre infection, luciferase reporter, 44 h | Potency, µM (titrated, usually from 41.8 µM), for inactives: at the highest dose activity change, negative = inhibition, hits mostly inhibitors | actives 3.4% (n = 340,000) | AID 651820; active = well fitted inhibition curve with a large enough effect; inconclusive = small, poorly fitted or top-dose-only effect, or another doubt; inactive = no such curve, though single readings can be large or run the other way; also: potency is read from the fitted curve at half-maximal effect; % is scaled to controls: 0 for no effect and ±100 for the full control effect
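Cells seeded at 1,000/well and cultured 4 h, then compounds added followed by HCVcc-Cre virus (~0.5 moi). After 44 h further culture, luciferase substrate was added, plates held 15 min at room temperature, and luminescence read for 15 sec.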
FMDV antiviral: blocks foot and mouth disease virus | FMDV antiviral cell-based qHTS | Potency, µM (doses to about 57.9 µM), without a hit: at the top dose activity change, negative = inhibition, most hits filed as inhibitors | actives 1.2% (n = 410,000); calls by dose curve; tested in HEK293T cells; also: read-out not given here; potency is read from the fitted curve at half-maximal effect; % is scaled to controls: 0 for no effect and ±100 for the full control effect; nearly all actives have a fitted effect of over 45% in size
Numbers without * were called inactive; ? = inconclusive; . = not tested or not shown; ! = not active in a repeat; [ ] = remark or other dose. An excerpt weighted towards active compounds, which were near 13% of everything screened.

SMILES	LASV entry inh	CHX counter	Shiga inhibitor	MARV entry inh	HCV inhibitor	FMDV antiviral
CC(C)CCN1C(=O)N(c2ccccc2)C(=O)C1CC(=O)Nc1ccc(Cl)cc1 (configuration not stated)	-15%[46.1 µM]	.	.	.	.	28%
CN(Cc1ccccc1)C(=O)CCC1CCN(C(=O)CC2=CCCCC2)CC1	.	26	21	.	0%	-3%
Cc1cc(C)c2oc(-c3ccc(Cl)c(NC(=O)c4ccc(C#N)cc4F)c3)nc2c1	8%	48*	39*	21%	4%	23%
Cc1ccc(/C=N/NC(=O)Cc2cccn2C)s1	?	49*	58*	10%	1%	50%
COc1ccc(-c2cc(-c3ccccc3)nc(SCC(=O)Nc3nccs3)c2C#N)cc1	8%	2	20	-1%	-1%	-8%
CCOC(=O)c1cnn(-c2nc(-c3ccc(C)cc3)cs2)c1C(F)(F)F	-16%	-1	14	?	-18%	7%
COc1cccc(-c2nc(SCC(=O)NCc3ccccc3)c3c(=O)n(C)c(=O)n(C)c3n2)c1	17%[46.1 µM]	.	.	.	.	-3%
CCOC(=O)[C@]12Cc3cc(C)ccc3[C@H]1N(Cc1ccccc1)C(=O)c1cc(F)c(F)cc12	.	.	.	.	.	11µM*
CS(=O)(=O)Nc1ccc(-c2nc3ccccc3s2)cc1	?	.	.	?	.	0%
CCN(C/C=C/C#CC(C)(C)C)Cc1cccc(OCc2cc(-c3ccsc3)cs2)c1	.	26	30*	.	.	.
CCc1nc(N)nc2c1C(=O)CC(C)(C)C2	2%	0	27	2%	1%	0%
O=C(CN1C(=O)S/C(=C\C=C\c2ccccc2)C1=O)N1CCOCC1	5%	2	24	3%[46.1 µM]	15%	10%
CCc1ccccc1NC(=O)c1cnc2scc(C)n2c1=O	.	9	23	.	8%	35%
Cc1c(/C=C/C(=O)c2ccccc2)cnn1C	7%	53*	180*	?	?	36%
COc1ccc(-c2csc(NC3OC(=O)c4c3ccc(OC)c4OC)n2)cc1OC (configuration not stated)	-11%	12*	12	?	-77%	?
CCCCOC(=O)c1ccc(NC(=O)/C=C/c2cccs2)cc1	?	41*	53*	-24%	2%	7%
C=CC(=O)Oc1ccc(N2Cc3ccccc3C2=O)cc1	.	.	.	.	0%	-12%
CCN(Cc1nc(-c2ccc(Cl)cc2)no1)CC1CCCO1 (configuration not stated)	-6%[46.1 µM]	14*	17	2%[46.1 µM]	2%	-3%
COc1ccc(CCNC(=O)CCOc2ccc(C(C)(C)C)cc2)cc1OC	14%	.	.	?	-21%	-18%
O=C(NCCCCCCNC(=O)ON=C1CCCCC1)ON=C1CCCCC1	.	27*!	27*!	.	.	2%
Cc1ccc(N2C(=O)C3C4C=CC(CNC(=S)Nc5ccc(Cl)cc5)(O4)C3C2=O)cc1 (configuration not stated)	?	9.6*	-2	?	?	-1%
COc1ccc(Cl)c2sc(NC(=O)c3ccc(S(=O)(=O)N4CCOCC4)cc3)nc12	8%[46.1 µM]	.	.	.	.	-25%
COC(=O)[C@H]1[C@@H](c2cccc(C(F)(F)F)c2)NC(=O)N(Cc2ccccc2)[C@@H]1C	.	.	.	25%[14.2 µM]	.	.
COc1ccc(CC(=O)OCC(=O)NC(=O)NC23CC4CC(CC(C4)C2)C3)cc1	-27%	8	-18	1%	3%	-10%
O=C(CSc1nnc(-c2ccco2)n1Cc1ccccc1)OC1CCCCC1	0%	24*	84*	?	-13%	-19%
SMILES	LASV entry inh	CHX counter	Shiga inhibitor	MARV entry inh	HCV inhibitor	FMDV antiviral
COc1ccccc1C1CCN(C(=O)c2ccco2)CC1	-5%	0	11	-4%[14.2 µM]	16%	-6%
COc1ccccc1CC(NC(C)=O)C(=O)NC1CCN(C(=O)Nc2cccc(F)c2)CC1 (configuration not stated)	.	-3	-2	17%[46.1 µM]	11%	-2%
O=C(c1cc(-c2ccc(Br)cc2)on1)N1CCCCCC1	?	35*	80*	?	4%	26%
Cc1cccc(NC(=S)NCCC(C)C)c1	?	20*	25	1.5µM*	?	113%
COc1ccc(C(=O)NCC2CCCO2)cc1 (configuration not stated)	?	36*	54*	12%	4%	45%
Cc1nc2ccccn2c1C(=O)NNC(=S)Nc1ccccc1	27%[46.1 µM]	7	-1	27%[46.1 µM]	3%	1%
CCOc1ccc(NC(=O)CN(C)C(=O)CCNC(=O)c2ccccc2Cl)cc1OCC	-12%	.	.	11%	2%	-2%
CCNC(=S)N/N=C/c1ccco1	18%	-2	-16	16%	0%	8%
N#CCSc1nnc(COc2cccc3ccccc23)n1-c1ccccc1	?	-3	-9	?	?	14µM*
CN(C)CCCN(C(=O)c1ccc([N+](=O)[O-])o1)c1nc2cc3c(cc2s1)OCO3	.	55*	60*	.	?	0%
Cc1cccc(OCC(=O)Nc2ccc(S(=O)(=O)N3CCCC3)cc2)c1	-13%	-3	-5	-26%	-14%	?
Cc1cccc(-c2noc(CN(C(=O)c3c(-c4ccccc4Cl)noc3C)C(C)C)n2)c1	.	0	-2	-2%	10µM*	-14%
COc1ccc(CC/C(=N\O)C2(O)CCCCC2)cc1	4%	1	29	18%	8%	34%
CC(=O)c1ccc(S(=O)(=O)N(C)CC(=O)NCC2CCCCC2)cc1	13%[46.1 µM]	11	53*	-10%[46.1 µM]	6%	18%
CC(C)CN=C(NS(=O)(=O)c1ccccc1)C(Cl)(Cl)Cl	?	16	13	?	5µM*	?
Cc1c(/C=C/C(=O)c2ccc(Cl)s2)cnn1C	-3%	27*	37	?	2%	22%
CCCOc1ccc(CNC(=O)Cc2cccs2)cc1	.	46*	108*	.	-5%	38%
O=C(COc1ccc2c(c1)OCO2)NC12CC3CC(CC(C3)C1)C2	4%	17*	44*	6%[46.1 µM]	9%	12%
Cc1snc2sc(C(=O)c3ccc(F)cc3)c(N)c12	0%	26*	77*	18%[46.1 µM]	-3%	23%
C/C(=N\NC(=O)c1ccc(CN2CCc3ccccc3C2)cc1)c1ccccc1O	-29%[46.1 µM]	17	3	?	5.6µM*	22µM*
CNC(=S)Nc1cccc(C(=O)OC)c1	0%	5	8	?	-4%	68%
CC(C)Oc1ccc(C(=O)N2CCCC2C(=O)O)cc1 (configuration not stated)	?	-2	-4	-6%	20%	1%
Cc1cc(C)c(C)c(OCC(=O)NCC2CCCO2)c1 (configuration not stated)	8%	2	-4	-5%	1%	19%
